According to PubChem BioAssay (NCATS):
Several values for one entry are separate records, joined by “and”; a condition that tells them apart may be missing. Equal values may be shown once. Results filed as inconclusive are left out. A number with no mark means an inactive call. Activity calls are given as the source filed them. Calls follow the shape of the dose curve; as a rule, active = well fitted cell-killing curve with a large enough effect; inconclusive = small, poorly fitted or top-dose-only effect, or effect the other way; inactive = no such curve, though single readings can be large or run the other way.

assay: Viability qHTS for spleen associated tyrosine kinase inhibitor (SYKi) drug resistant MV4-11 cells (AID 1963824); conditions: SYKi-resistant MV4-11 viability, CellTiter-Glo, 72 h; series mostly up to 45 µM; viability, % of control: at the top concentration; also: nearly all actives have a fitted effect of over 35% in size
Excerpt: Department of Medicine, Hematology/Oncology
University Hospital Frankfurt, Germany.
Trials have shown promising clinical activity of the selective SYK inhibitor entospletinib in patients with high expressing HOXA9/MEIS1 acute leukemias. As the development of resistance mechanisms is a common problem in the use of targeted drugs, we performed a chemical library screen to identify drug sensitivities in SYK inhibitor resistant AML cells. […] Glucocorticoids are potent immunosuppressants which work in part by inhibiting the transcription of cytokine genes.
Described herein is a viability screen to look for activity in the SYK inhibitor drug resistant cell line against four NCATS compound libraries (MIPE 5.0, NPC, NPACT, and Kinase) totaling 11372 compounds. Active hits were reacquired for confirmation and further secondary assay testing.
SEQUENCE No. (e.g., 1, 2, 3, etc.); […] (e.g., Cells, Incubation, Reagent, etc.); VALUE; DESCRIPTION.
1; Media; 2uL; white, solid-bottom Corning assay plate.
2; Compounds; 23nL; Echo acoustic dispenser.
3; Cell; 5uL; 500 cells per well.
4: Incubation; 72hr; 37 C, 5% CO2, 95% humidity.
5; Reagent; 3uL; CellTiter-Glo reagent (Promega).
6; Incubation; 10min; room temperature.
7; Detection; Luminescence; ViewLux plate reader (PerkinElmer).
NOTES (numbers refer to Sequence numbers above
1. Quantitative high-throughput screening (qHTS) of small molecule compounds was conducted on drug resistant SYKi MV4-11 cell line.
2. Twenty-three nanoliter of small molecule compounds were added to each assay plates using the Echo acoustic dispenser (Beckman Coulter).
3. Cells were seeded into the assay plates at a final density of 500 cells in 5uL of media per well using the Multidrop Combi dispenser.
4. Plates were covered with stainless steel gasketed lids and incubated for 72 hours at standard cell culture conditions.
5. Viability was assessed by adding 3uL of CellTiter-Glo detection reagent (Promega).
6. Plates were covered with gasket lids and incubated for 10 minutes at room temperature.
7. Luminescence was measured on a ViewLux plate reader (PerkinElmer).
Potency is read from the fitted curve at half-maximal effect.

SMILES	Potency	viability, % of control
CCCSc1nc(NC2CC2c2ccc(F)c(F)c2)c2nnn(C3CC(OCCO)C(O)C3O)c2n1 (stereo not given)	20.6 µM (active)	–
CCCC(CCC)C(=O)O	–	98.4%
CCOC(=O)N1CCN(/[N+]([O-])=N/Oc2ccc([N+](=O)[O-])cc2[N+](=O)[O-])CC1	2.63 µM (active)	–
C=C1CN(Cc2ccc(C(=O)Nc3ccccc3N)cc2)C(=O)c2ccccc21	0.517 µM (active)	–
CCOc1ccccc1OCCNC(C)Cc1ccc(OC)c(S(N)(=O)=O)c1 (stereo not given)	–	72.6%
COC12CC3C(C(C)C1=CC(=O)O2)C(O)C(OC(C)=O)C1C(C)(C)C(OC(C)=O)CCC31C (stereo not given)	–	102% [at 17.3 µM]
CC1=C2CC3OC3(C)CCC3OC3(C)CC2OC1=O (stereo not given)	3.66 µM (active)	–
CC(C)=CCC[C@](C)(O[C@@H]1O[C@H](CO[C@@H]2O[C@@H](CO)[C@H](O)[C@H]2O[C@@H]2OC[C@@H](O)[C@H](O)[C@H]2O)[C@@H](O)[C@H](O)[C@H]1O)[C@H]1CC[C@]2(C)[C@@H]1[C@H](O)CC1[C@@]3(C)CC[C@H](O[C@@H]4O[C@H](CO)[C@@H](O)[C@H](O)[C@H]4O[C@@H]4O[C@H](CO)[C@@H](O)[C@H](O)[C@H]4O)C(C)(C)C3CC[C@]12C (stereo not given in full)	–	92.9% [at 9.25 µM]
COC(=O)C1=CO[C@@H](O[C@@H]2O[C@H](CO)[C@@H](O)[C@H](O)[C@H]2O)[C@@H]2[C@@H](CO)[C@@H](O)C(O)[C@H]12 (stereo not given in full)	–	83% [at 17.3 µM]
Cc1c(C(=O)NCc2cccnc2)nn(-c2ccc(Cl)cc2Cl)c1-c1ccc(Cl)cc1	–	78.8%
COc1cc2c(cc1OC)/C(=C/c1ccc(O)cc1)C(=O)N2	18.4 µM (active)	–
O=C(O)C[C@H]1CCC(=O)[C@@H]1C/C=C\CCOC1OC(CO)C(O)C(O)C1O (stereo not given in full)	–	112%
CC(C)CC(=O)O[C@@H]1OC=C(CO[C@@H]2O[C@H](CO[C@@H]3O[C@H](CO)[C@@H](O)[C@H](O)[C@H]3O)[C@@H](O)[C@H](O)[C@H]2O)[C@H]2C[C@H](O)[C@@H](CO)[C@@H]12	–	102% [at 17.3 µM]
O=C(CCOCCOCCOCCOCCC(=O)Nc1c(I)cc(I)c(C(=O)O)c1I)Nc1c(I)cc(I)c(C(=O)O)c1I	–	76.4%
CSCC[C@H](NC(=O)[C@H](CCSC)NC(=O)CNC(=O)[C@H](Cc1ccc(O)cc1)NC(=O)[C@H](Cc1ccccc1)NC(=O)[C@H](CCCN=C(N)N)NC(=O)[C@H](CC(=O)O)NC(=O)[C@@H]1CCCN1C(=O)[C@H](CC(=O)O)NC(=O)[C@@H]1CCCN1C(=O)[C@@H]1CCCN1C(=O)[C@@H](N)CC(=O)O)C(N)=O	–	105% [at 17.3 µM]
O=C(/C=C/c1ccccc1)OC[C@]12O[C@H]1[C@@H](O)[C@@H]1C=CO[C@@H](O[C@@H]3O[C@H](CO)[C@@H](O)[C@H](O)[C@H]3O)[C@@H]12	–	91.5% [at 17.3 µM]
CC(=O)OCC1=C(C(=O)O)N2C(=O)[C@@H](NC(=O)CSc3ccncc3)[C@H]2SC1	–	76.7%
CC(=O)N[C@@H](Cc1ccc(O)cc1)C(=O)O	–	102%
CNc1nccc(-c2cccnc2Oc2cc(C(=O)Nc3cccc(C(F)(F)F)c3)ccc2C)n1	1.3 µM (active) and 2.09 µM (active)	–
C=C(C(=O)OC)[C@@H]1CC=C2C=CC(=O)[C@H](C)[C@@]2(C)C1	18.4 µM (active)	–

SMILES	Potency	viability, % of control
C1=CC2C3C=CC(C3)C2C1 (stereo not given)	–	96.1% [at 91.9 µM]
Cc1ccc(Nc2cc(-c3cccc(N4C(=O)c5ccccc5C4=O)c3)ncn2)cc1NS(C)(=O)=O	16.6 µM (active)	–
OC[C@H]1O[C@H](O[C@]2(CCl)O[C@H](CCl)[C@@H](O)[C@@H]2O)[C@H](O)[C@@H](O)[C@H]1Cl	inactive	–
C/C=C/C=C/[C@@H]1O[C@](O)([C@H](CC)C(=O)NC/C=C/C=C(\C)[C@@H](OC)[C@@H](C)C2OC(/C=C/C=C/C=C(\C)C(=O)c3c(O)cc[nH]c3=O)[C@H](O)[C@@H]2O)[C@H](O)[C@H](O)C1(C)C (stereo not given in full)	0.243 µM (active)	–
C=C(C)[C@@H]1CC[C@]2(C)CC[C@]3(C)C(CCC4[C@@]5(C)CC[C@H](O)C(C)(C)C5CC[C@]43C)C12 (stereo not given in full)	–	88% [at 17.3 µM]
Cc1cn(C2C[C@H](O)[C@@H](CO)O2)c(=O)[nH]c1=O (stereo not given in full)	–	92.7%
CC(C)(OC1OC(CO)C(O)C(O)C1O)C1CCC(O)(CO)C2CC(=O)C(C)(O)C2C1 (stereo not given)	–	103% [at 17.3 µM]
c1ccc(CNCc2ccc(CN3CCCNCCNCCCNCC3)cc2)nc1	–	90.1%
C[C@H](C(=O)NC1CCCC1)N(C(=O)Cn1nnc(-c2ccc3c(c2)OCO3)n1)C1CCCCC1	2.91 µM (active)	–
O=C(O[C@H]1[C@H](Oc2ccc(O)cc2CO)O[C@H](CO)[C@@H](O)[C@@H]1O)c1ccccc1	–	91.1% [at 17.3 µM]
CC1=C2CC(=O)C(C)CC/C=C(\C)CC2(O)OC1=O (stereo not given)	–	97.5%
CC(=O)OC[C@H]1O[C@@H](n2ncc(=O)[nH]c2=O)[C@H](OC(C)=O)[C@@H]1OC(C)=O	–	109%
COCCCN1CCC(NC(=O)c2cc(Cl)c(N)c3c2OCC3)CC1	inactive	–
COc1cc(C)c(C(=O)O[C@H]2[C@@H](O)[C@H](n3ccc(=O)[nH]c3=O)O[C@@H]2CO)c(OC)c1	–	92.3% [at 17.3 µM]
Cc1ccc(C(=O)N(CCCN)C(c2oc3cc(Cl)ccc3c(=O)c2Cc2ccccc2)C(C)C)cc1 (stereo not given)	–	2.2%
CC1CCN(CCCC(=O)c2ccc(F)cc2)CC1	–	79.6%
CN1CCN(C(=O)CN[C@@H]2C[C@H]2c2ccc(OCc3ccccc3)cc2)CC1	25.9 µM (active)	–
CC(=O)N[C@@H](CCC(=O)O)C(=O)O	–	74.9%
Nc1nc(F)nc2c1ncn2C1OC(COP(=O)(O)O)C(O)C1O (stereo not given)	14.8 µM (active)	–
CC(C)=CCC[C@](C)(O[C@@H]1O[C@H](CO)[C@@H](O)[C@H](O)[C@H]1O)[C@H]1CC[C@]2(C)[C@@H]1[C@H](O)CC1[C@@]3(C)CC[C@H](O)C(C)(C)C3[C@@H](O[C@@H]3O[C@H](CO)[C@@H](O)[C@H](O)[C@H]3O)C[C@]12C (stereo not given in full)	–	102% [at 17.3 µM]
